# Measurements published in PubChem BioAssay (EPA / NIEHS).
# Records with an inconclusive call do not appear. The source made the active and inactive calls. Rule for the calls, unless noted: active = hit-call score of the fitted dose curve at least 0.9, where 1 is the maximum; inconclusive = response in the unintended direction; inactive = score below 0.9.
# Experiments:
# [1] = TOX21_p53_BLA_p2_viability: Viability Assessment in the Tox21 HCT-116 p53 Agonism Beta-lactamase Assay, Phase 2 (AID 2283591);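 note: actives lower the ATP signal meaning cytotoxicity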
# How it was run: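 HCT116 p53-bla cells, 4000/well, dosed after 5 h plating (217-fold dilution of DMSO stocks) and incubated 16 h at 37C. Viability taken as cellular ATP by CellTiter-Glo luminescence after 30 min RT; signal loss marks cytotoxicity.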
# [2] = target: Cellular tumor antigen p53 (Homo sapiens) (UniProt P04637); assay: TOX21_p53_BLA_p2_ratio: Tox21 HCT-116 p53 Agonism Beta-lactamase Assay, Ratio, Phase 2 (AID 2283592)
# Chain of Cellular tumor antigen p53 (Homo sapiens) (P04637 whole entry, looked up): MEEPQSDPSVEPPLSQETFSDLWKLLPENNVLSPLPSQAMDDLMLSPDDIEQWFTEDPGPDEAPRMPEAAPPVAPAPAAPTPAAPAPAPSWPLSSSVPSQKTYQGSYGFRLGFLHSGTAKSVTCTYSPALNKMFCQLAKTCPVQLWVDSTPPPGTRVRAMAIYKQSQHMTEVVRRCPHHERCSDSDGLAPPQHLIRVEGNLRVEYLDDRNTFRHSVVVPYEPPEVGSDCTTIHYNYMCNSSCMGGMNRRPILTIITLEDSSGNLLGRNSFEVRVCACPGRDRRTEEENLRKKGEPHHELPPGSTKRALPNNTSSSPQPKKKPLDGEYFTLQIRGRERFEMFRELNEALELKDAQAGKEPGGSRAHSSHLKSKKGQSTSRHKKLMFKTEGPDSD
# How it was run: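 An inducible beta-lactamase reporter in HCT116 cells signals p53 pathway activation. After 16 h chemical exposure at 37C, cells load CCF4-AM substrate for 2 h at room temperature; activity is the cleaved/uncleaved emission ratio relative to DMSO.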
# [3] = target: Cellular tumor antigen p53 (Homo sapiens) (UniProt P04637); assay: TOX21_p53_BLA_p3_ratio: Tox21 HCT-116 p53 Agonism Beta-lactamase Assay, Ratio, Phase 3 (AID 2283596)
# How it was run: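 HCT116 p53-bla cells (4000/well) given compound in DMSO (217-fold dilution) after 5 h, incubated 16 h at 37C. CCF4-AM substrate 2 h at room temperature; 460/530 nm emission ratio, gain fitted against DMSO.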
# [4] = TOX21_p53_BLA_p4_viability: Viability Assessment in the Tox21 HCT-116 p53 Agonism Beta-lactamase Assay, Phase 4 (AID 2283597);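 note: hits lower the luminescence signal meaning cytotoxicity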
# How it was run: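 Compound exposure of HCT116 cells lasts 16 h at 37C, 5% CO2, with DMSO stocks diluted 217-fold. Cellular ATP is then quantified by CellTiter-Glo luminescence after 30 min at room temperature.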
# [5] = target: Cellular tumor antigen p53 (Homo sapiens) (UniProt P04637); assay: TOX21_p53_BLA_p5_ratio: Tox21 HCT-116 p53 Agonism Beta-lactamase Assay, Ratio, Phase 5 (AID 2283599)
# How it was run: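 HCT-116 p53-bla cells (4000/well) plated 5 h, dosed with compound (217-fold DMSO dilution) for 16 h at 37 C; CCF4-AM substrate 2 h at room temperature. Activity is the 460/530 nm emission ratio (405 nm excitation), fitted in gain-of-signal direction versus DMSO.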
# [6] = target: Cellular tumor antigen p53 (Homo sapiens) (UniProt P04637); assay: TOX21_p53_BLA_p4_ratio: Tox21 HCT-116 p53 Agonism Beta-lactamase Assay, Ratio, Phase 4 (AID 2283601)
# How it was run: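 HCT-116 p53 beta-lactamase reporter cells (4000/well) preincubated 5 h, then compound (217-fold dilution of DMSO stock) for 16 h at 37C. CCF4-AM substrate added 2 h at room temperature; 460/530 nm emission ratio fitted upward versus DMSO.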
# [7] = TOX21_p53_BLA_p5_viability: Viability Assessment in the Tox21 HCT-116 p53 Agonism Beta-lactamase Assay, Phase 5 (AID 2283600)
# How it was run: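 Counter-readout for cytotoxicity: ATP-dependent luminescence from CellTiter-Glo, read in the beta-lactamase wells after 30 min at RT, following a 16 h compound exposure at 37C.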
# [8] = system: Brachyury (BRA) Protein Expression, Deisenroth Lab, TBXT (gene 6862); assay: CCTE_Deisenroth_DEVTOX-GLR_legacy_Bra: (Legacy) CCTE's DevTox GLR-Endo Assay Evaluation of Brachyury (BRA) Protein Expression, Deisenroth Lab (AID 2284329; active = hit-call score of the fitted dose curve at least 0.9, where 1 is the maximum; inactive = score below 0.9)
# How it was run: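 RUES2-GLR human pluripotent cells are differentiated for 48 h and receive two chemical exposures 24 h apart, at 10 concentrations from 1 nM to 200 uM. Cells are fixed, nuclei stained and imaged. Bra+ cells are those with mean Bra intensity over 5x BMAD above the pluripotent control median, expressed as a percentage of cell count, after subtracting the 0.2% DMSO control median.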
# [9] = system: SRY-box transcription factor 17 (SOX17) Protein Expression, Deisenroth Lab, SOX17 (gene 64321); assay: CCTE_Deisenroth_DEVTOX-GLR_legacy_Sox17: (Legacy) CCTE's DevTox GLR-Endo Assay Evaluation of SRY-box transcription factor 17 (SOX17) Protein Expression, Deisenroth Lab (AID 2284341; active = hit-call score of the fitted dose curve at least 0.9, where 1 is the maximum; inactive = score below 0.9); settings: actives raise or lower the signal
# How it was run: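 RUES2-GLR human pluripotent cells, seeded 24 h, then differentiated 48 h in defined media with two chemical exposures 24 h apart (1 nM - 200 uM, 10 points). Sox17+ fraction from high-content fluorescence imaging; bidirectional fit versus 0.2% DMSO.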
# [10] = system: SRY-box transcription factor 2 (SOX2) Protein Expression, Deisenroth Lab, SOX2 (gene 6657); assay: CCTE_Deisenroth_DEVTOX-GLR_legacy_Sox2: (Legacy) CCTE's DevTox GLR-Endo Assay Evaluation of SRY-box transcription factor 2 (SOX2) Protein Expression, Deisenroth Lab (AID 2284346; active = hit-call score of the fitted dose curve at least 0.9, where 1 is the maximum; inactive = score below 0.9)
# How it was run: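 RUES2-GLR human pluripotent cells were differentiated for 48 h with two chemical doses 24 h apart, over 1 nM-200 uM. Sox2+ cells were those above 5x BMAD of the endoderm-control median; percent Sox2+ minus the 0.2% DMSO median was used, from n=4 replicates.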
# [11] = system: SRY-box transcription factor 2 (SOX2) Protein Expression, Deisenroth Lab, SOX2 (gene 6657); assay: CCTE_Deisenroth_DEVTOX-GLR_Endo_SOX2: CCTE's DevTox GLR-Endo Assay Evaluation of SRY-box transcription factor 2 (SOX2) Protein Expression, Deisenroth Lab (AID 2284412)
# How it was run: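 RUES2-GLR human pluripotent cells were seeded 24 h, then differentiated 48 h with two chemical exposures 24 h apart. Cells were fixed, nuclei stained and imaged by high-content microscopy. Endpoint is %SOX2+ cells over cell count, minus 0.2% DMSO control; 10-point series 1 nM–200 uM.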
# [12] = system: Brachyury (BRA) Protein Expression, TBXT (gene 6862); assay: CCTE_Deisenroth_DEVTOX-GLR_Endo_BRA: CCTE's DevTox GLR-Endo Assay Evaluation of Brachyury (BRA) Protein Expression, Deisenroth Lab (AID 2284417; active = hit-call score of the fitted dose curve at least 0.9, where 1 is the maximum; inactive = score below 0.9)
# How it was run: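 RUES2-GLR human pluripotent cells, seeded 24 h, then differentiated 48 h in defined media with two chemical exposures 24 h apart (10-point series, 1 nM - 200 uM). Fixed, nuclear-stained, imaged; endpoint is percent BRA+ cells minus 0.2% DMSO control.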
# [13] = CCTE_Deisenroth_DEVTOX-GLR_Endo_CellCount: Viability Assessment in CCTE's DevTox GLR-Endo Assay, Deisenroth Lab (AID 2284420; active = hit-call score of the fitted dose curve at least 0.9, where 1 is the maximum; inactive = score below 0.9)
# How it was run: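 Viability in differentiating RUES2-GLR cultures is scored by fluorescent nuclear counts after 48 h and two 24-hourly chemical treatments, as percent change from the 0.2% DMSO control.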
# [14] = system: SRY-box transcription factor 17 (SOX17) Protein Expression, Deisenroth Lab, SOX17 (gene 64321); assay: CCTE_Deisenroth_DEVTOX-GLR_Pluri_SOX17: CCTE's DevTox GLR-Pluri Assay Evaluation of SRY-box transcription factor 17 (SOX17) Protein Expression, Deisenroth Lab (AID 2284427)
# How it was run: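 Seed cells 24 h; differentiate 48 h, dosing at 0 and 24 h (1 nM - 200 uM); fix, stain nuclei, image 5 fields per well; count SOX17+ cells over total cells and subtract 0.2% DMSO control.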
# [15] = system: SRY-box transcription factor 2 (SOX2) Protein Expression, Deisenroth Lab, SOX2 (gene 6657); assay: CCTE_Deisenroth_DEVTOX-GLR_Pluri_SOX2: CCTE's DevTox GLR-Pluri Assay Evaluation of SRY-box transcription factor 2 (SOX2) Protein Expression, Deisenroth Lab (AID 2284428; active = hit-call score of the fitted dose curve at least 0.9, where 1 is the maximum; inactive = score below 0.9)
# How it was run: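 SOX2 expression frequency is scored in a human pluripotent reporter line, RUES2-GLR, exposed to chemicals twice over 48 h. Imaging-based SOX2+ cell percentage is normalized as change versus 0.2% DMSO.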
# [16] = system: Brachyury (BRA) Protein Expression, Deisenroth Lab, TBXT (gene 6862); assay: CCTE_Deisenroth_DEVTOX-GLR_Pluri_BRA: CCTE's DevTox GLR-Pluri Assay Evaluation of Brachyury (BRA) Protein Expression, Deisenroth Lab (AID 2284429)
# How it was run: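 RUES2-GLR human pluripotent cells differentiated 48 hours with two chemical exposures 24 hours apart, 10-point series 1 nM–200 uM. Fixed, nuclear-stained, imaged; endpoint is percent BRA+ cells minus 0.2% DMSO control.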
# [17] = CCTE_Deisenroth_DEVTOX-GLR_Pluri_CellCount: Viability Assessment in CCTE's DevTox GLR-Pluri Assay Evaluation of Total Cell Counts, Deisenroth Lab (AID 2284430; active = hit-call score of the fitted dose curve at least 0.9, where 1 is the maximum; inactive = score below 0.9)
# How it was run: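 RUES2-GLR human pluripotent cells, seeded 24 h, then differentiated 48 h with two chemical exposures 24 h apart; 10-point series 1 nM - 200 uM. Fixed, nuclear-stained, imaged (5 fields/well); nuclei count as % change vs 0.2% DMSO.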
smiles,measurement,setting,value
O=NN(CCCl)C(=O)NCCCl,outcome,[1],inactive
same,outcome,[2],inactive
same,outcome,[3],inactive
same,outcome,[4],inactive
same,outcome,[5],inactive
same,outcome,[6],inactive
COc1ccc(C(=O)c2ccc(OC)cc2O)c(O)c1,outcome,[1],inactive
same,outcome,[2],inactive
same,outcome,[3],inactive
same,outcome,[4],inactive
same,outcome,[6],inactive
COc1cc2c(c(OC)c1OC)-c1c(cc3c(c1OC)OCO3)C[C@@H](C)[C@](C)(O)C2,outcome,[1],inactive
same,outcome,[2],inactive
same,outcome,[3],inactive
same,outcome,[4],inactive
same,outcome,[6],inactive
CCN[C@H]1CN(CCCOC)S(=O)(=O)c2sc(S(N)(=O)=O)cc21,outcome,[1],inactive
same,outcome,[2],inactive
same,outcome,[3],inactive
same,outcome,[4],inactive
same,outcome,[5],inactive
same,outcome,[6],inactive
CCCOC(=O)C(C)O (stereo not given),outcome,[1],inactive
same,outcome,[2],inactive
same,outcome,[3],inactive
same,outcome,[4],inactive
same,outcome,[7],inactive
same,outcome,[6],inactive
OC[C@H]1O[C@@H](n2cnc3c2NC=NC[C@H]3O)C[C@@H]1O,outcome,[1],inactive
same,outcome,[2],inactive
same,outcome,[3],inactive
same,outcome,[4],inactive
same,outcome,[7],inactive
same,outcome,[6],inactive
NCC(O)CC(=O)O (stereo not given),outcome,[1],inactive
same,outcome,[2],inactive
same,outcome,[3],inactive
same,outcome,[4],inactive
same,outcome,[5],inactive
same,outcome,[6],inactive
C=CC1=C(C)C2=CC3=NC(=C(CC(=O)[O-])C4=NC(=C(C)C4=C([O-])[O-])C=c4[n-]c(c(C)c4CC)=CC1=N2)[C@@H](CCC(=O)[O-])[C@@H]3C.[Cu+2].[Na+].[Na+].[Na+],outcome,[1],inactive
same,outcome,[2],inactive
same,outcome,[3],inactive
same,outcome,[4],inactive
same,outcome,[7],inactive
same,outcome,[6],inactive
CCOC(=O)CC(=O)c1cc(F)c(Cl)nc1Cl,outcome,[1],inactive
same,outcome,[2],inactive
same,outcome,[3],inactive
same,outcome,[4],inactive
same,outcome,[7],inactive
same,outcome,[6],inactive
CCC(=O)c1c(O)cc(O)cc1O,outcome,[1],inactive
same,outcome,[2],inactive
same,outcome,[3],inactive
same,outcome,[4],inactive
same,outcome,[5],inactive
same,outcome,[6],inactive
CC(CCC(=O)O)C(=O)O (stereo not given),outcome,[1],inactive
same,outcome,[2],inactive
same,outcome,[3],inactive
same,outcome,[4],inactive
same,outcome,[5],inactive
same,outcome,[6],inactive
CN1CCN2c3ccccc3Cc3ccccc3C2C1 (stereo not given),AC50,[1],38.9 µM (active)
same,AC50,[2],44.4 µM (active)
same,outcome,[3],inactive
same,AC50,[4],37.8 µM (active)
same,outcome,[7],inactive
same,AC50,[6],43.6 µM (active)
same,AC50,[8],52.7 µM (active)
same,AC50,[9],34.3 µM (active)
same,AC50,[10],50.1 µM (active)
same,AC50,[11],89.7 µM (active)
same,AC50,[12],71.3 µM (active)
same,AC50,[13],36.4 µM (active)
same,AC50,[14],57 µM (active)
same,AC50,[15],24.3 µM (active)
same,AC50,[16],100 µM (active)
same,AC50,[17],877 nM (active)
CCOc1cc(OCC)c(C(C)=O)cc1OCC,outcome,[1],inactive
same,outcome,[2],inactive
same,outcome,[3],inactive
same,outcome,[4],inactive
same,outcome,[7],inactive
Nc1ccc(S(=O)(=O)NCc2ccccc2)cc1,outcome,[1],inactive
same,outcome,[2],inactive
same,outcome,[3],inactive
same,outcome,[4],inactive
same,outcome,[7],inactive
